Assay results as given in PubChem BioAssay (EPA / NIEHS).
Active and inactive are the calls of the source. Rule for the calls: active = hit-call score of the fitted dose curve at least 0.9, where 1 is the maximum; inactive = score below 0.9.

assay: CEETOX_H295R_11DCORT: CeeTox H295R High-throughput Steroidogenesis Assay for 11-Deoxycortisol (11DCORT) (AID 2283432); conditions: actives raise or lower the signal;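 for AC50: human adrenal H295R cells prestimulated with 10 µM forskolin for 48 h; 11-deoxycortisol secreted into the medium measured by LC-MS/MS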
Method in brief: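 H295R cells; 10 uM forskolin prestim 48 h; compound in 0.1% DMSO 48 h; media extracted with MTBE; 11-deoxycortisol by LC-MS/MS, 7-point standard curve; gain/loss vs DMSO baseline; viability by MTT in same wells.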

| SMILES | AC50 | outcome |
| --- | --- | --- |
| CCCCCCCCCCCCN1CCOCC1 | 0.559 µM (active) |  |
| O=C(OCc1ccccc1)c1ccccc1O |  | inactive |
| CC(=O)c1ccc2ccccc2c1 |  | inactive |
| COc1ccc2[nH]cc(CCNC(C)=O)c2c1 | 44.5 µM (active) |  |
| c1ccc(OCCOc2ccccc2)cc1 |  | inactive |

assay: CEETOX_H295R_OHPREG: CeeTox H295R High-throughput Steroidogenesis Assay for OH-Pregnenolone (OHPREG) (AID 2283434); conditions: actives raise or lower the signal
Method in brief: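 Hormone levels in spent medium were measured by tandem mass spectrometry following liquid-liquid extraction. Cells (H295R) had been forskolin-stimulated (10 uM, 48 h) before a 48 h chemical exposure at 0.1% DMSO, with activity fitted in both directions against DMSO.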

| SMILES | AC50 | outcome |
| --- | --- | --- |
| CCCCCCCCCCCCN1CCOCC1 | 0.645 µM (active) |  |
| O=C(OCc1ccccc1)c1ccccc1O |  | inactive |
| CC(=O)c1ccc2ccccc2c1 |  | inactive |
| COc1ccc2[nH]cc(CCNC(C)=O)c2c1 |  | inactive |
| c1ccc(OCCOc2ccccc2)cc1 |  | inactive |
| CC(=O)C1=C(C)[C@@H]2C[C@@]3(C1)[C@H](C)CC[C@H]3C2(C)C |  | inactive |

assay: CEETOX_H295R_CORTIC: CeeTox H295R High-throughput Steroidogenesis Assay for Corticosterone (CORTIC) (AID 2283437); conditions: actives raise or lower the signal;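 note: corticosterone secreted into medium quantified by mass spectrometry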;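 for AC50: human H295R adrenal cells prestimulated with forskolin before chemical exposure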
Method in brief: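 Corticosterone secreted into medium is measured by reverse-phase HPLC with tandem MS following liquid-liquid extraction. Cells are forskolin-stimulated (10 uM, 48 h) before 48 h test exposure; activity fitted in both directions against DMSO.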

| SMILES | outcome | AC50 |
| --- | --- | --- |
| CCCCCCCCCCCCN1CCOCC1 | inactive |  |
| O=C(OCc1ccccc1)c1ccccc1O | inactive |  |
| CC(=O)c1ccc2ccccc2c1 | inactive |  |
| COc1ccc2[nH]cc(CCNC(C)=O)c2c1 |  | 10.5 µM (active) |
| c1ccc(OCCOc2ccccc2)cc1 | inactive |  |
